Results on 19 compounds are retold here after PubChem BioAssay (NCI).

The panel holds about 83,000 compounds, 20% with a hit somewhere; the sample as a whole holds those more often.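 Growth was measured after 48 h exposure to one concentration of compound in 96-well plates. Values under 10 count as active.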 Unmarked numbers belong to inactive results. Activity calls are given as the source filed them.

Test systems include T-47D breast; BT-549 breast; MDA-MB-435 melanoma; SW-620 colon; MCF7 breast; HCT-116 colon; HCC-2998 colon; KM12 colon.
Experiment in all cases: NCI-60 one-dose screen, 48 h (100 = growth as untreated, 0 = no growth, -100 = all killed)
Details in all cases: 10 µM unless noted

Take `COC(=O)[C@]12CCC(C)(C)C[C@H]1C1=CC[C@@H]3[C@@]4(C)C/C(=C/c5cccnc5)C(=O)C(C)(C)[C@@H]4CC[C@@]3(C)[C@]1(C)CC2`: the growth in the assay with T-47D breast was -12% [100 µM] (active); in the assay with BT-549 breast, -45.7% [100 µM] (active); in the assay on MDA-MB-435 melanoma it was -51.1% [100 µM] (active); in the assay with SW-620 colon, -43.4% [100 µM] (active); in the assay on MCF7 breast, -65.1% [100 µM] (active); with HCT-116 colon it was -29.4% [100 µM] (active). The growth was -72.8% [100 µM] (active) in the assay on HCC-2998 colon and -48.6% [100 µM] (active) in the assay on KM12 colon.
As for `C=C(C)[C@@H]1CC[C@]2(c3ncc(C)o3)CC[C@]3(C)[C@H](CC[C@@H]4[C@@](C)(CCC#N)[C@H](C(=C)C)CC[C@]43C)[C@@H]12`, the growth in the assay on T-47D breast is -73.4% [100 µM] (active); with BT-549 breast, -76% [100 µM] (active); in the assay with MDA-MB-435 melanoma, -84.6% [100 µM] (active); in the assay with SW-620 colon, -70% [100 µM] (active); in the assay with MCF7 breast it was -73.3% [100 µM] (active); in the assay with HCT-116 colon, -81.8% [100 µM] (active). The values for the growth in the assay on HCC-2998 colon and in the assay on KM12 colon were -80.9% [100 µM] (active) and -75.1% [100 µM] (active), respectively.
As for `O=C(Nc1cccc(C2=NCCN2)c1)c1cccc(C(=O)Nc2cccc(C3=NCCN3)c2)c1`, the growth in the assay with T-47D breast is 96.7%; in the assay with BT-549 breast, 110%; with MDA-MB-435 melanoma, 98.8%; in the assay with SW-620 colon, 98.2%; with MCF7 breast it was 88.4%; with HCT-116 colon, 99.7%. The values for the growth with HCC-2998 colon and in the assay with KM12 colon were 107% and 101%, respectively.
Consider `O=C1CC(c2ccccc2)Cc2nc3ccc(Br)cc3cc21` (configuration not stated), for which the growth in the assay with T-47D breast was 67.2%; with BT-549 breast, 6.48% (active); in the assay with MDA-MB-435 melanoma it was -39.8% (active); in the assay on SW-620 colon it was 25.1%; in the assay on MCF7 breast, 61.2%; with HCT-116 colon, 5.56% (active). Further, the growth was 27% in the assay with HCC-2998 colon and 8.94% (active) in the assay with KM12 colon.
On to `N#C/C(C(=O)c1ccccc1)=C1/C(=O)Nc2ccccc21`, for which the growth with T-47D breast was 97.1%; with BT-549 breast, 48.3%; with MDA-MB-435 melanoma, 97.6%; in the assay on SW-620 colon, 95.9%; with MCF7 breast, 89.1%; with HCT-116 colon, -50.4% (active). In addition, the growth in the assay on HCC-2998 colon was 112%; in the assay with KM12 colon, 100%.
With `O=C(N=c1n(-c2ccccc2)nc2n1CCN2C1=NCCN1)c1ccc(Cl)cc1`, the growth in the assay on T-47D breast was 83.9%; in the assay with BT-549 breast, 101%; with MDA-MB-435 melanoma, 42.1%; in the assay on SW-620 colon, 79.5%; in the assay on MCF7 breast, 86.4%; in the assay on HCT-116 colon it was 103%. Moreover, the growth in the assay with HCC-2998 colon was 73%; in the assay with KM12 colon, 99.3%.
Regarding `Clc1ccc2nc(-c3ccc(-c4ccc(/C=N/NC5=NCCN5)cc4)s3)cn2c1`, the growth in the assay on T-47D breast was 92.6%; in the assay with BT-549 breast, 91.6%; in the assay on MDA-MB-435 melanoma, 101%; with SW-620 colon, 29.7%; in the assay with MCF7 breast it was 79.4%; in the assay on HCT-116 colon, 86.8%. For the same compound, the growth was 109% with HCC-2998 colon and 103% in the assay on KM12 colon.
On to `CC(=O)Nc1ccc2nc3ccc(NC(C)=O)cc3[n+](-c3ccccc3)c2c1`, for which the growth in the assay with T-47D breast is 93.4%; in the assay on BT-549 breast it was 101%; in the assay on MDA-MB-435 melanoma, 123%; in the assay with SW-620 colon, 116%; in the assay on MCF7 breast it was 73.1%; with HCT-116 colon, 95.6%. The figures for the growth with HCC-2998 colon and in the assay with KM12 colon were 108% and 116%, respectively.
With `O=c1c2c3c(sc2n2cnnc2n1Cc1ccccc1)CCCC3`, the growth with T-47D breast is 38.4%; in the assay with BT-549 breast it was 95.7%; in the assay on MDA-MB-435 melanoma, 113%; with SW-620 colon, 113%; with MCF7 breast, 96.6%; in the assay with HCT-116 colon, 122%. The results for the growth with HCC-2998 colon and in the assay with KM12 colon were 105% and 113%, respectively.
Regarding `CCOC(=O)COc1ccc2c(c1)O/C(=C\c1ccc(O)cc1)C2=O`, the growth is 99.9% in the assay on T-47D breast; 101% with BT-549 breast; 102% in the assay on MDA-MB-435 melanoma; 104% with SW-620 colon; 105% with MCF7 breast; 105% in the assay with HCT-116 colon. Besides, the growth in the assay on HCC-2998 colon is 111%; in the assay with KM12 colon it was 110%.
As for `Cc1nn(-c2ccccc2)c(N2CCOCC2)c1-c1nc2ccc([N+](=O)[O-])cc2[nH]1`, the growth was 95.8% in the assay on T-47D breast; 96.8% in the assay on BT-549 breast; 96.1% with MDA-MB-435 melanoma; 116% in the assay on SW-620 colon; 96.6% in the assay on MCF7 breast; 97.8% in the assay with HCT-116 colon. Moreover, the growth with HCC-2998 colon was 133%; in the assay on KM12 colon, 103%.
Take `Cc1cccc([N+](=O)[O-])c1I`: the growth is 104% with T-47D breast; 110% in the assay with BT-549 breast; 103% with MDA-MB-435 melanoma; 108% with SW-620 colon; 114% in the assay on MCF7 breast; 112% in the assay on HCT-116 colon. Further, the growth in the assay on HCC-2998 colon is 101%; with KM12 colon, 112%.
For `CC1(C)S[C@@H]2[C@H](NC(=O)[C@H](C(=O)O)c3cccs3)C(=O)N2[C@H]1C(=O)O`, the growth with T-47D breast is 102%; in the assay on BT-549 breast, 96.2%; in the assay on MDA-MB-435 melanoma, 106%; with SW-620 colon it was 113%; with MCF7 breast, 110%; in the assay on HCT-116 colon, 108%. Also, the growth is 103% with HCC-2998 colon and 106% with KM12 colon.
Consider `Cc1ccc(Cn2c(O)c(N=NC(=O)c3ccc(S(N)(=O)=O)cc3)c3ccccc32)cc1`, for which the growth was 83.7% in the assay on T-47D breast; 102% with BT-549 breast; 102% in the assay on MDA-MB-435 melanoma; 100% in the assay with SW-620 colon; 95% in the assay with MCF7 breast; 102% with HCT-116 colon. The growth was 114% with HCC-2998 colon and 106% with KM12 colon.
For `COc1ccc(/C=C/C(=C/c2c(O)[nH]c3cc(Br)ccc23)N=O)cc1`, the growth with T-47D breast was 103%; in the assay on BT-549 breast, 106%; in the assay with MDA-MB-435 melanoma it was 108%; in the assay with SW-620 colon, 113%; in the assay on MCF7 breast, 104%; in the assay on HCT-116 colon, 99.7%. The growth in the assay on HCC-2998 colon was 121%; in the assay on KM12 colon it was 97.1%.
For `CC1(C)CC[C@]23CC[C@]4(C)[C@H](CC[C@@H]5[C@@]6(C)C/C(=C/c7ccncc7)C(=O)C(C)(C)[C@@H]6CC[C@]54C)[C@H]2[C@H]1OC3=O`, the growth in the assay on T-47D breast was 62.6% [100 µM]; with BT-549 breast it was 52.4% [100 µM]; in the assay on MDA-MB-435 melanoma, 78.7% [100 µM]; in the assay on SW-620 colon, 80.8% [100 µM]; in the assay on MCF7 breast it was 70.1% [100 µM]; in the assay with HCT-116 colon it was 47.9% [100 µM]. For the same compound, the growth in the assay with HCC-2998 colon was 78.2% [100 µM]; in the assay on KM12 colon, 81.3% [100 µM].
For `CSc1nc2c(c(=O)n1C)C1(C(=O)N(Cc3ccccc3)c3ccccc31)c1c(nc(SC)n(C)c1=O)N2`, the growth was 63.7% in the assay on T-47D breast; 104% in the assay on BT-549 breast; 107% in the assay with MDA-MB-435 melanoma; 94.3% in the assay with SW-620 colon; 82.6% with MCF7 breast; 93% in the assay on HCT-116 colon. Also, the results for the growth in the assay with HCC-2998 colon and with KM12 colon were 99.6% and 87.9%, respectively.
With `COc1ccc(C(=O)CSc2nnc(-c3cc(-c4ccccc4)nc4ccccc34)o2)cc1`, the growth in the assay on T-47D breast was 108%; with BT-549 breast it was 105%; in the assay on MDA-MB-435 melanoma, 106%; with SW-620 colon, 107%; with MCF7 breast, 103%; with HCT-116 colon, 101%. Also, the growth is 118% in the assay on HCC-2998 colon and 105% with KM12 colon.
For `CCCCCCCCCN(CCCCCCCCC)C(C)C(=O)c1ccc2cc(Br)c3ccccc3c2c1` (configuration not stated), the growth with T-47D breast was 79.8%; with BT-549 breast it was 101%; in the assay with MDA-MB-435 melanoma, 76.5%; in the assay with SW-620 colon it was 67%; in the assay with MCF7 breast, 97.7%; in the assay on HCT-116 colon, 73.5%. Besides, the values for the growth in the assay with HCC-2998 colon and in the assay on KM12 colon were 47.7% and 81.4%, respectively.
